# Test results: PubChem BioAssay AID1942 (Johns Hopkins Ion Channel Center, 2009)
# The whole screen tested about 2,400 compounds, of which about 580 (24%) were called active.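 The calls were made as follows: active = activity change at or above the mean plus 3 SD of buffer wells without dofetilide, per plate; inactive = the rest.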 Not all results are given here.
# Target: Potassium voltage-gated channel subfamily KQT member 2 (Rattus norvegicus) (UniProt O88943)
# Test: rat KCNQ2 channel activation by compounds alone, confirmation, counter-screen for hERG block protector project, cell-based, CHO, FluxOR thallium flux (AID 1942);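 also: normalized value minus buffer-control mean plus three SD of buffer wells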
# Details: CHO-KCNQ2 cells, FluxOR thallium flux fluorescence; at 10 µM; stronger effect = higher value
# Sequence of Potassium voltage-gated channel subfamily KQT member 2 (Rattus norvegicus) (O88943 whole entry, looked up): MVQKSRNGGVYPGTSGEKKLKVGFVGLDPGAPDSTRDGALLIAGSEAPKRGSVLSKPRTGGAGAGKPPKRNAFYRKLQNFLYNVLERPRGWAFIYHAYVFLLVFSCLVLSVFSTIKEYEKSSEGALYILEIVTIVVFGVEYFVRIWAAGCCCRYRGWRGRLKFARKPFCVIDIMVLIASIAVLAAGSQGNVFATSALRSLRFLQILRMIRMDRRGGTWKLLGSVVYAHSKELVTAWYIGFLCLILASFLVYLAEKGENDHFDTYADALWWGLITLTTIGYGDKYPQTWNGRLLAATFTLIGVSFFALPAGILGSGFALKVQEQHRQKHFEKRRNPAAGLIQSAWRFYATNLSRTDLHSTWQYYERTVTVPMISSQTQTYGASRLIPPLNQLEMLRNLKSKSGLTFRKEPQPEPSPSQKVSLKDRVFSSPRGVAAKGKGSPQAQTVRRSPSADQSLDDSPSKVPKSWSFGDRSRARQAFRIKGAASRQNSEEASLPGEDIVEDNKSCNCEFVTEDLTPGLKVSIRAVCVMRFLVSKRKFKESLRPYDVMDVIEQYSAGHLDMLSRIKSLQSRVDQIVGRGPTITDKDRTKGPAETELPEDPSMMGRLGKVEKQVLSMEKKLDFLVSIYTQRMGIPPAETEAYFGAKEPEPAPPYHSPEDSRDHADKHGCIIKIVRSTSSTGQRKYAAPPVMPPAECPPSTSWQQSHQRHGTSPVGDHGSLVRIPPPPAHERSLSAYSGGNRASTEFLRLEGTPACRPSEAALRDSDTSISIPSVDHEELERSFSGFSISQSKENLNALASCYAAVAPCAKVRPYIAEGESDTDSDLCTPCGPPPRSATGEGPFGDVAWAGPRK
row,Compound,"activity change, less the hit threshold"
1,Cc1csc(NC(=O)c2cn3ccccc3n2)n1,-15.1% (inactive)
2,O=C(c1ccccc1)c1nccn1-c1ccc(Cl)nn1,-7.9% (inactive)
3,CCSc1nc2c(sc3ccccc32)c(=O)n1C(C)C,30.9% (active)
4,O=C(/C=C/Nc1ccc(F)cc1)c1ccco1,-17.3% (inactive)
5,O=C(O)c1ccc(N=NNc2cccc([N+](=O)[O-])c2)cc1,2.2% (active)
6,COc1ccc(-c2nn(-c3ccccc3)cc2C(=O)Nc2cccc(C(=O)O)c2)cc1[N+](=O)[O-],-18.7% (inactive)
7,CCOC(=O)c1sc(NN=C(C(=O)OC)C(=O)OC)c(C(=O)OCC)c1C,-9.1% (inactive)
8,CCCN1C(=O)/C(=C/c2ccc3c(c2)OCO3)NC1=S,-10.1% (inactive)
9,S=c1[nH]nc(-c2ccc(Cl)cc2)n1Cc1ccccc1,-30.3% (inactive)
10,O=c1[nH]c(C(Cl)(Cl)Cl)nc2ccc3ccccc3c12,15.1% (active)
11,O=C(NC(=S)Nc1ccccc1)c1cncc(C#Cc2ccccc2)c1,-13% (inactive)
12,CCOC(=O)/C=C/c1ccc2c(c1)S(=O)(=O)N(c1cccc(OC)c1)[C@H]2CC(=O)OCC,-13.3% (inactive)
13,Cc1noc(C)c1COc1cccc(C(=O)NCc2cccc(Cl)c2)c1,-21.4% (inactive)
14,O=C(NC(=S)N(CCc1ccccc1)CCc1ccccc1)c1ccco1,36% (active)
15,CCC1SC2=NC(C)=C(C(=O)OC)C(c3ccc(C(=O)OC)cc3)N2C1=O (configuration not stated),-10.7% (inactive)
16,CC(OC(=O)c1cc2c(s1)CCCCC2)C(=O)NC(N)=O (configuration not stated),-23.7% (inactive)
17,C/C(=N\NC(=O)CSc1nc2ccccc2o1)c1ccc(O)cc1,-16.2% (inactive)
18,O=C(NNc1nc2c(F)cccc2s1)c1cc(=O)c2ccccc2o1,-19.2% (inactive)
19,CCOC(=O)NC(=S)Nc1ccc(C(C)(C)C)cc1Br,2.1% (active)
20,COc1ccccc1C(=O)NNC(=O)C(=O)NCc1ccccc1,18.8% (active)
21,CC(C)OC(=O)c1c2nc3ccccc3nc2n2c1[nH]c(=O)c1ccccc12,83.4% (active)
22,CN(Cc1cccc(C(F)(F)F)c1)Cc1nc(-c2cnccn2)no1,-21.7% (inactive)
23,CCOC(=O)c1c(NC(=O)/C=C/c2ccco2)sc(C)c1C,-12% (inactive)
24,C=CCNC(=S)Nc1sc2c(c1C(=O)OCC)CC(C(C)C)OC2 (configuration not stated),16.9% (active)
25,O=C(Cn1c(=O)c2cccn2c2ccccc21)NCCc1ccc(Cl)cc1,-34.9% (inactive)

row,Compound,"activity change, less the hit threshold"
1,CC(=O)/C=C1/C(=O)Nc2ccccc21,-27.4% (inactive)
2,Cc1[nH]n(-c2cccc3ccccc23)c(=O)c1/C=N/c1sc2c(c1C#N)CCC2,-0.6% (inactive)
3,NC(=O)c1cccc(N=Cc2cc(Cl)cc(Cl)c2O)c1,28.8% (active)
4,O=C(O)COc1ccccc1/C=C1\SC(=S)N(NC(=O)c2ccccc2O)C1=O,-12.9% (inactive)
5,CCOC(=O)c1sc2ncnc(NCC(c3cccs3)N(C)C)c2c1C (configuration not stated),39.2% (active)
6,O=C(c1ccc2c(c1)N(Cc1ccccc1F)C(=O)c1ccccc1S2(=O)=O)N1CCCC1,-23.2% (inactive)
7,O=C(c1cccc2c1-c1ccccc1C2)N1CCCCC1,-20.1% (inactive)
8,CC(C)CC(=O)Nc1ccc2c3c(cccc13)CC2,44.7% (active)
9,Cc1csc2ncc(C(=O)N3c4ccccc4CC3C)c(=O)n12 (configuration not stated),-9.8% (inactive)
10,C/C(=N/NC(=O)c1sc(NS(=O)(=O)c2ccccc2)nc1C)c1sc(N)nc1C,-11.4% (inactive)
11,CCC(C)N(C(=O)CSc1nnc(NC(C)C)s1)C1CCS(=O)(=O)C1 (configuration not stated),-15.4% (inactive)
12,CCOC(=O)C1=NN(C(=O)c2ccccc2)C(O)(c2ccc(C)cc2)C1 (configuration not stated),2.6% (active)
13,COc1cc(C2C(C#N)=C(N)Oc3c2ccc2ccccc32)ccc1OCC(=O)Nc1ccc(C)cc1 (configuration not stated),-15.1% (inactive)
14,COc1ccc(-c2cc(=O)oc3cc(OCC(C)=O)ccc23)cc1,-20.9% (inactive)
15,O=C(Nc1cccc(N=Cc2cc(Cl)cc(Br)c2O)c1)c1ccco1,22.4% (active)
16,Cc1ccc(C(C)NC(=O)c2cccs2)cc1C (configuration not stated),4% (active)
17,Cc1ccc2c(Cl)cc(Cl)c(OCC(=O)NC3CCS(=O)(=O)C3)c2n1 (configuration not stated),-23.4% (inactive)
18,COC(=O)c1ccc(CSc2ncnc3sc(C)c(C)c23)o1,-6.5% (inactive)
19,Cc1cc(NC(C)C)n2c(nc3ccccc32)c1C#N,-21.5% (inactive)
20,O=c1c2cc(Cl)ccc2[nH]c(=S)n1Cc1cccs1,-11.7% (inactive)
21,N#C/C(=N\Nc1ccccc1F)c1nc(-c2ccccc2)cs1,-27.5% (inactive)
22,COc1cc(NC(=O)CSc2ncnc3sc4c(c23)CCC(C)C4)c(C(=O)O)cc1OC (configuration not stated),89.6% (active)
23,Cc1nnc2ccc(-c3cccc(NC(=O)c4ccc(Cl)nc4)c3)nn12,-16.1% (inactive)
24,O=c1[nH]c(SCc2cccc(Cl)c2)nc2ccccc12,-14.1% (inactive)
25,CCN(CC)CCCNC(=O)c1cn(-c2cccc(OC)c2)c(=O)c2ccccc12,-18.5% (inactive)

row,Compound,"activity change, less the hit threshold"
1,CN(C)CCNc1ncnc2c1sc1nc(N3CCCC3)c3c(c12)CC(C)(C)OC3,-13.1% (inactive)
2,Cc1ccc(C(=O)Nc2sc3c(c2C(=O)O)CCCCC3)o1,-23.9% (inactive)
3,COc1nnc(-c2ccc(C)c(S(=O)(=O)NC(C)(C)CO)c2)c2ccccc12,-9.1% (inactive)
4,CN(C(=O)CSc1ncnc2sc(-c3ccccc3)cc12)C1CCS(=O)(=O)C1 (configuration not stated),80.2% (active)
5,O=C(O)CCCn1cc(NC(=O)COc2ccc(F)cc2)cn1,-25.3% (inactive)
6,O=S(=O)(Nc1ccc(Cc2ccncc2)cc1)c1ccc(Cl)c(Cl)c1,-20.9% (inactive)
7,CC1=NN(C(=O)c2ccccc2Br)C(O)(c2ccc(Cl)cc2)C1 (configuration not stated),-27.3% (inactive)
8,O=C1NC(=S)/C(=C\c2ccc(-c3ccccc3Cl)o2)S1,-18.7% (inactive)
9,O=c1c(Cc2ccccc2)c(O)nc2n1CCCS2,-10.3% (inactive)
10,Cc1ccc(-c2nc(CS(=O)(=O)CC(=O)NCCN3CCOCC3)c(C)o2)cc1,-12.6% (inactive)
11,Cc1ccc(OCC(=O)NC(=S)Nc2ccc(Br)cn2)cc1,12.4% (active)
12,COc1cc(OC)cc(C(=O)NC(=S)N(Cc2ccccc2)C(C)C)c1,31.3% (active)
13,CCc1nc2sc3c(c2c(=S)[nH]1)CC(C)(C)OC3,-13.3% (inactive)
14,Oc1c(N=NC(=S)Nc2ccccc2F)c2ccccc2n1Cc1ccccc1,-9.8% (inactive)
15,Cc1cccc(N2CCN(C(=O)CNC(=O)c3cccc([N+](=O)[O-])c3)CC2)c1C,-27.6% (inactive)
16,CC1CCN(S(=O)(=O)c2ccc3nc(N4CCN(c5ccccc5)CC4)ccc3c2)CC1,-25.2% (inactive)
17,Cn1c(=O)c2sc3c(c2n(CC(=O)Nc2ccccc2)c1=O)COC(C)(C)C3,-11.1% (inactive)
18,CC1CCN(C(=S)NC(=O)c2cccs2)CC1,2.2% (active)
19,COC(=O)C1=NN(C(=O)c2cccc(Br)c2)C(O)(c2ccc(Cl)cc2)C1 (configuration not stated),134% (active)
20,CCOC(=O)N1CCC(N2C(=O)c3ccccc3C2Nc2cccnc2)CC1 (configuration not stated),-1.9% (inactive)
21,C/C(=N\N1CCN(C2c3ccccc3-c3ccccc32)CC1)c1ccncc1,-19.2% (inactive)
22,Cc1ccc(-n2ncc3c(SCC(=O)NNC(=O)c4ccco4)ncnc32)cc1,4.4% (active)
23,COC(=O)c1c(NC(=O)C2CC=CCC2C(=O)O)sc(C)c1C (configuration not stated),-12.3% (inactive)
24,CC1=NN(C(=O)c2cc(C)nn2C)C(O)(C(F)(F)F)C1 (configuration not stated),-11.2% (inactive)
25,CCOC(=O)C1CCN(C(=O)COC(=O)c2nn(C)c(=O)c3ccccc23)CC1,-21% (inactive)

row,Compound,"activity change, less the hit threshold"
1,CCCCCN(C(=O)CCC(=O)OCC(=O)N(C)C1CCCCC1)c1c(N)n(CCCC)c(=O)[nH]c1=O,-22.7% (inactive)
2,C=CCNC(=O)c1onc(CSc2ccc(OC)cc2)c1C(=O)O,-16.5% (inactive)
3,CCc1cccc(C)c1NC(=O)Cc1ccsc1,-12.4% (inactive)
4,O=C(COc1nsnc1N1CCOCC1)Nc1ccc(Cl)cc1,-17.5% (inactive)
5,CCc1ccc2[nH]c(O)c(N=Nc3nc(-c4ccccc4)cs3)c2c1,-16.3% (inactive)
6,O=C(NC1CCCC1)c1ccc(Br)o1,-20.5% (inactive)
7,CC(NC(=O)CCNC(=O)c1ccco1)c1ccc(F)cc1 (configuration not stated),-12.9% (inactive)
8,CN(C(=O)CCc1ccccc1)c1nnc(-c2ccncc2)s1,-20.2% (inactive)
9,Cc1ccc(C(=C2C3C=CC2C2C(=O)NC(=O)C32)c2ccc(C)cc2)cc1 (configuration not stated),-17.1% (inactive)
10,O=C(/C=C/c1ccccc1)CC(=O)c1ccccc1O,-15.2% (inactive)
11,CN(C)c1oc(-c2ccccc2[N+](=O)[O-])nc1C#N,-6.7% (inactive)
12,COC(=O)CSc1nc(N2CCCCC2)c2c(c1C#N)CCCC2,-6.4% (inactive)
13,CC1Cc2ccccc2N1C(=S)NC(=O)c1ccc(Cl)cc1Cl (configuration not stated),52.5% (active)
14,CCOC(=O)C1=C(C)NC(=O)NC1c1cccc(OC)c1OCc1ccccc1Cl (configuration not stated),-15.6% (inactive)
15,CCOc1cc(Br)c(C(=O)O)cc1OC,-13.8% (inactive)
16,CCN1C(=O)/C(=C/N2CCc3ccccc32)SC1=S,-17.3% (inactive)
17,S=c1[nH]c(-c2ccccc2)cs1,61.9% (active)
18,Cn1nnnc1SCC(=O)Nc1ccccn1,-5.9% (inactive)
19,O=C(NC(=S)NCCc1ccccc1)c1cccc(Cl)c1,-22.4% (inactive)
20,CC(=O)N(C1=C(N)C(=O)c2ccccc2C1=O)C(C)C,-9.1% (inactive)
21,N=c1sccn1CC(=O)Nc1ccccc1Cc1ccccc1,-16.3% (inactive)
22,Fc1cccc(/C=N/Nc2ccc3ccccc3n2)c1,-17.9% (inactive)
